Assay outcomes from PubChem.
MRP-1 activ = activators of MRP-1. H69AR cells + doxorubicin, viability rescue, CellTiter-Glo. 140,000 tested, 0.61% active. viability increase, % at 10 µM;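 active = viability gain under doxorubicin at or above a set limit, the compound median plus 3 SD, cut at about 4.7% in these data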;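 note: MRP-1 overexpressing cells given doxorubicin 25 µM after compound pretreatment; 18-22 h compound pretreatment then 72 h with doxorubicin before readout; 0% = doxorubicin-only wells and 100% = vehicle-treated cells without doxorubicin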
MRP reversal = reverses drug resistance mediated by MRP. differential viability (reversal), % at 10 µM. 85,000 tested, 0.04% active. AID 602. H69AR cells + 2 uM doxorubicin, CellTiter-Glo, 72 h;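 active = viability drop by adding the cancer drug above about 55%, with treated viability meeting a 40% cutoff, limit read from the data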;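 note: viability without doxorubicin minus viability with 2 µM doxorubicin for each compound; larger differential means the compound sensitizes cells more to doxorubicin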
F-actin modifier = modifiers of cytoskeleton assembly; HUVEC TNFa F-actin phalloidin imaging, high content; inhibition, % at 2 µM; 91,000 tested, 0.18% active;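 active = inhibition above the batch mean plus 3 SD and confirmed as a hit by visual image inspection, cut at about 30% in these data, passing the limit was not always enough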
VCAM1 TNFa inh = reduces TNF alpha induced VCAM1 expression in HUVEC | 95,000 tested, 0.48% active | HUVEC TNFa-induced VCAM-1 immunofluorescence, high-content imaging | inhibition, % at 2 µM;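 active = inhibition above the batch mean plus 3 SD, with images confirmed as a hit by eye, cut at about 37% in these data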;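 note: 0% = TNF-stimulated DMSO wells and 100% = unstimulated control wells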
E-sel TNF inh = blocks E-selectin expression induced by TNF alpha. inhibition, % at 2 µM. HUVEC TNFa-induced E-selectin immunofluorescence, high content. 120,000 tested, 0.71% active;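 active = inhibition above the batch mean plus 3 SD, and confirmed as a hit on visual image review, cut at about 43% in these data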;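 note: 0% = TNF-stimulated DMSO wells and 100% = unstimulated control wells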
The depositor's hits bear a star; . = no result shown. Sampled rows, rich in hits. Any-hit rate of the full collection: about 1.5%.

SMILES | MRP-1 activ | MRP reversal | F-actin modifier | VCAM1 TNFa inh | E-sel TNF inh
CCC1SC2=NC(C)=C(C(=O)OC)C(c3cccs3)N2C1=O (stereo not given) | 5.5* | -11 | 30 | 30 | 4
C#CC(=O)N(c1cc(OC)ccc1OC)C(C(=O)NC1CCCC1)c1cccs1 (stereo not given) | -5 | . | 9 | 35 | 58*
Cc1ccc(-c2c[n+](Cc3ccc(Cl)c(Cl)c3)c3n2CCC3)cc1 | -2 | . | . | . | 6
CC(=O)N1CCN=C1SCc1ccc(Cl)cc1 | 6.4* | 6 | . | . | -25
CCCCc1ccc(NC(=O)C(C)CC)cc1 (stereo not given) | . | . | . | . | -20
O=C(Nc1nccs1)c1cccc(N2C(=O)C3C4C=CC(C4)C3C2=O)c1 (stereo not given) | -2 | . | . | . | 10
CCOc1cc(/C=N\NC(=O)Cc2ccccc2)ccc1OCC(=O)Nc1ccc(C)c(C)c1 | -2 | . | -15 | 52* | -9
S=C(Nc1cccc(Cl)c1Cl)N1CCC2(CC1)OCCO2 | . | . | . | . | 49
Cc1cc(N2CCCCC2)nc(NCc2ccccc2)n1 | -6 | -43 | -2 | 9 | 72*
O=c1ncn(-c2ccccc2F)c2ncccc12 | -1 | . | -3 | 5 | 67*
O=c1c2sccc2[nH]c(=S)n1Cc1ccccc1 | -1 | . | . | . | 20
N/C(Cc1cccs1)=N\OC(=O)COc1ccc(Br)cc1Cl | -3 | -9 | 37* | 70* | 6
CCOC(=O)CCCCC(=O)c1[nH]c(=O)[nH]c1CSc1nc(-c2ccccc2)c(C#N)c(=O)[nH]1 | 6.4* | 3 | -8 | 9 | 8
Cc1ccc2nc3cc([N+](=O)[O-])cc([N+](=O)[O-])c3cc2c1 | . | . | . | . | 99*
O=C(NCCN1C(=O)S/C(=C/c2ccccc2)C1=O)C1CCCN1C(=O)c1cccs1 (stereo not given) | 7.5* | . | . | . | 11
COc1cccc(Cn2nnc(C(=O)NCc3ccc(F)cc3)c2N)c1 | 4.8* | 7 | 0 | 2 | -10
Cc1cccc(C(=O)c2cnc3ccccc3c2-c2ccccc2)c1 | 5.0* | . | -6 | 8 | -4
N#C/C(=N\Nc1ccccc1F)C(=N)N1CCCCC1 | 8.2* | 11 | 8 | -28 | -26
O=C(CSCc1ccc(Cl)cc1)N/N=C/c1ccccc1 | 4.8* | . | -7 | -11 | 20
CC(OC(=O)c1ccncc1)C(=O)Nc1cccc(Cl)c1 (stereo not given) | 0 | 4 | 10 | 17 | .
Clc1cc(NCc2cccs2)ccc1N1CCOCC1 | -1 | 15 | -5 | 7 | 9
CCC(=O)Nc1nc(-c2ccccc2)ns1 | -2 | 9 | -10 | 58* | 12
CC(=O)Nc1nc(C)c(-c2csc(Nc3cccc([N+](=O)[O-])c3)n2)s1 | -6 | . | 5 | -7 | 24
C=CCNC(=S)Nc1ccc(OC)c(S(=O)(=O)N2CCOCC2)c1 | . | . | . | . | -37
Cc1ccc(OCC(=O)N2CCN(C(=O)Cc3ccccc3)CC2)cc1 | 0 | 17 | 71* | -11 | 5
SMILES | MRP-1 activ | MRP reversal | F-actin modifier | VCAM1 TNFa inh | E-sel TNF inh
CCOc1ccccc1C(=O)Nc1ccccc1-c1ccccc1 | -4 | . | . | . | .
Cc1[nH]nc2c1/C(=N/O)CC(c1ccccc1)C2 (stereo not given) | -4 | 1 | 13 | -5 | 2
O=C(CSc1nc2ccccc2c(=O)[nH]1)c1cccs1 | -1 | -4 | 8 | 10 | -5
CN1CCc2c(c3c(n2C)CCN(C)[C@H]3c2ccccc2F)[C@@H]1c1ccccc1F | -1 | . | -9 | 2 | -62
CCc1c(C)c(C#N)c2nc3ccccc3n2c1Cl | -6 | . | . | . | 67*
c1ccc(N2CCN(c3nc(-c4cccs4)nc4ccccc34)CC2)cc1 | 7.3* | . | . | . | .
COc1ccc(N2CCN(c3nc(Cl)nc(N4CCOCC4)n3)CC2)cc1 | 8.8* | -8 | 7 | -2 | -15
Cc1nc2nc(-c3ccco3)[nH]n2c(=O)c1C | 1 | -16 | -4 | 4 | -17
O=c1nc2s/c(=C\c3ccc(-c4ccccc4[N+](=O)[O-])o3)c(=O)n2nc1-c1ccccc1 | 5.2* | . | . | . | 38
CCCCCc1ccc(-c2ccc(=O)[nH]n2)cc1 | 0 | 14 | -47 | 79* | 29
Cc1ccc(C(=O)Nc2ccc(O)cc2C(=O)O)cc1 | 0 | -8 | 22 | -11 | 61*
O=C(CSCc1ccccc1)Nc1ccc(F)c(F)c1 | 4.7* | . | . | . | .
COc1cccc(C(=O)NC2CCN(CC(=O)NCc3ccccc3OC)CC2)c1 | -5 | 2 | -18 | -6 | 5
O=C(NC(Cc1ccccc1)C(=O)O)/C(=C/c1ccc(F)cc1)NC(=O)c1ccccc1 (stereo not given) | 0 | . | . | . | .
Cc1cccc(NC(=O)Nc2ccc(C#N)cc2)n1 | -4 | -2 | . | . | 55*
CCOc1ccc(NC(=O)Nc2cc(-c3ccccc3)sc2C(=O)OC)cc1 | 6.1* | . | . | . | .
C=CCNC(=O)c1c(Cl)cccc1Cl | -2 | . | 47* | -32 | -17
COCCNc1nc2sc3c(c2c(=O)n1Cc1ccco1)CCCCC3 | 0 | . | . | . | .
O=C(Cc1ccc(-n2cccc2)cc1)NC1CCCCCC1 | -2 | 19 | -9 | 41* | -18
Cc1ccc2cc3c(N)[nH]nc3nc2c1 | -4 | . | . | . | -1
COc1ccc(S(=O)(=O)N(CC(N)=O)C2CCCCC2)cc1Cl | -3 | 2 | 5 | -3 | 45*
CCOc1ccccc1NC(=O)COC(=O)/C=C/c1ccc(OC)c(OC)c1 | . | . | . | . | -18
O=C(COC(=O)C1CC2C=CC1C2)Nc1cccc(S(=O)(=O)N2CCCCCC2)c1 (stereo not given) | 1 | . | . | . | .
O=C(CCN1C(=O)S/C(=C/c2ccc(Cl)cc2)C1=O)N1CCOCC1 | -3 | . | . | . | -2
COc1ccc(CNc2nc3c(c(=O)n(Cc4ccc(Br)cc4)c(=O)n3C)n2C)cc1 | 5.2* | 0 | -29 | -12 | -13
SMILES | MRP-1 activ | MRP reversal | F-actin modifier | VCAM1 TNFa inh | E-sel TNF inh
O=C1CC(N2CCN(Cc3ccc4c(c3)OCO4)CC2)C(=O)N1Cc1ccc(N2CCCC2=O)cc1 (stereo not given) | -2 | . | 32 | 80* | .
COC(=O)c1c(NC(NC(=O)c2ccccc2)(C(F)(F)F)C(F)(F)F)sc2c1CCN(C)C2 | -2 | . | . | . | 6
Clc1cnc(N/N=C/c2cccs2)c(Cl)c1 | -4 | 81* | 32 | 20 | -7
CCNC(=S)Nc1cc(Cl)ccc1Oc1ccccc1 | 0 | . | . | . | .
N#Cc1cc2c(nc1SCc1ccccc1)CCCCC2 | 3 | 4 | 13 | 16 | -23
Cc1cc(C)nc(SCc2cc(=O)c(OC(=O)c3ccc(S(=O)(=O)N4CCCC4)cc3)co2)n1 | -2 | . | . | . | 15
O=C(CCNS(=O)(=O)c1c(Cl)cccc1Cl)OCC(=O)c1ccccc1 | 0 | . | . | . | .
O=C(NCCC1=CCCCC1)c1coc(=O)c(Br)c1 | -5 | . | -10 | 13 | 86*
CCOC(=O)N1CCc2c(sc3c2c(=O)n(Cc2ccccc2)c(=O)n3Cc2ccccc2F)C1 | 3 | . | . | . | -16
C(=N\Nc1ccccc1)/c1ccc(N2CCOCC2)cc1 | -1 | . | -20 | 7 | -9
O=C1CCSc2cccc3cccc(c23)N1 | 0 | -1 | -66 | 90* | .
